Among the data in PubChem BioAssay (NCI) are growth inhibition values, retold here.

The panel holds about 79,000 compounds, 15% with a hit somewhere; the sample as a whole holds those more often. Calls of active or inactive are those of the source. Cut-off read from the data, not from the text of the source: active = growth inhibition above about 70%; inactive = the rest.

A short description of this test: NCI Yeast Anticancer Drug Screen. Data for the mlh1 rad18 strain (AID 175). Conditions: S. cerevisiae mlh1 rad18 strain growth inhibition; at 50.0 µM; active compounds read high. In short, it runs like this: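 Read-out is yeast growth inhibition, calculated against vehicle-only controls. The compound was applied to a strain engineered with DNA damage repair alterations.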
`CC1CCC2(OC1)OC1CC3C4CCC5CC(O)CCC5(C)C4CC(=O)OC3(C)C1C2C` (stereo not given): the growth inhibition was 2.2% (inactive).

As to `O=c1[nH]nc(SCc2ccccc2)c2nncn12`, the growth inhibition was 20.1% (inactive).

Take `COC(=O)Nc1cccc(-c2nc3ccc(NC(=O)OC)cc3c(=O)n2-c2ccccc2)c1`: the growth inhibition was 5% (inactive).

Turning to `Cn1c(Nc2ccccc2)c([N+](=O)[O-])c(=O)n(C)c1=O`, the growth inhibition was -27.6% (inactive).

Turning to `COc1ccc2ccc3[nH]c4c(C)cnc(NCCCN(C)C)c4c3c2c1`, the growth inhibition was 29.1% (inactive).

Take `O=C(CCc1nnc2s/c(=C\c3ccc(Cl)cc3Cl)c(=O)n12)Nc1cc(Cl)c(Cl)cc1Cl`: the growth inhibition was 4.35% (inactive).

In the case of `N#Cc1c2c(c(N3CCCCC3)n3c1nc1ccccc13)CCC2`, the growth inhibition is 19.9% (inactive).

For the compound `C/C=C(/C)C(=O)O[C@H]1C[C@@H]2[C@@H](O)c3occ(C)c3C[C@]2(C)[C@@H](C)C1`, the growth inhibition was 90.2% (active).

With `O=c1oc2ccccc2cc1S(=O)(=O)c1ccc(Cl)cc1`, the growth inhibition was -20.4% (inactive).

For `N#CCN1CCOCCOCCN(CC#N)CCOCCOCC1`, the growth inhibition is 42.1% (inactive).

Regarding `O=C(NCc1ccccn1)c1ccccc1`, the growth inhibition is 6.8% (inactive).

As to `Cc1cc(=O)[nH]c(NN2C(Cl)C(=O)C2c2ccc([N+](=O)[O-])cc2)n1` (stereo not given), the growth inhibition is -18.8% (inactive).

Take `COC(=O)Nc1nc2c(OC)c(OC)c(OC)cc2[nH]1`: the growth inhibition was -17.1% (inactive).

`CC(C)OP(=O)(OC(C)C)c1ccc2c(c1)OCCOCCOCCOCCO2`: the growth inhibition is 21.4% (inactive).

Consider `CC(C)OP(=O)(OC(C)C)/C(N)=N/Nc1ccc([N+](=O)[O-])cc1`, for which the growth inhibition is -7.7% (inactive).
